Results taken from publication PMC5540273 (PLoS ONE, 2017).

Experiments:
Settings in all cases: concentration: 1 μM, replicates: in singlicate; n = 1
BTK = tested on: BTK
BUB1 = tested on: BUB1
CAMK1B = tested on: CAMK1B
CAMK1D = tested on: CAMK1D
CAMK1G = tested on: CAMK1G
CAMK1 = tested on: CAMK1
CAMK2A = tested on: CAMK2A
CAMK2B = tested on: CAMK2B
CAMK2D = tested on: CAMK2D
CAMK2G = tested on: CAMK2G
CAMK4 = tested on: CAMK4
CAMKK1 = tested on: CAMKK1
CAMKK2 = tested on: CAMKK2
CASK = tested on: CASK
CDC2L1 = tested on: T1, CDC2L1
T1 construct: gene CDK11B

CDC2L2 = tested on: CDC2L2
CDC2L5 = tested on: T2, CDC2L5
T2 construct: gene CDK13

CDK11 = tested on: T3, CDK11
T3 construct: gene CDK19

CDK2 = tested on: CDK2
CDK3 = tested on: CDK3
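Further: KINOMEscan kinase panel screen.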

Compound | %Inh (BTK) | %Inh (BUB1) | %Inh (CAMK1B) | %Inh (CAMK1D) | %Inh (CAMK1G) | %Inh (CAMK1) | %Inh (CAMK2A) | %Inh (CAMK2B) | %Inh (CAMK2D) | %Inh (CAMK2G) | %Inh (CAMK4) | %Inh (CAMKK1) | %Inh (CAMKK2) | %Inh (CASK) | %Inh (CDC2L1) | %Inh (CDC2L2) | %Inh (CDC2L5) | %Inh (CDK11) | %Inh (CDK2) | %Inh (CDK3)
CC(=O)c1c(C)c2cnc(Nc3ccc(N4CCNCC4)cn3)nc2n(C2CCCC2)c1=O | 0% | 0% | 0% | 2% | 0% | 0% | 0% | 0% | 0% | 0% | 0% | 0% | 0% | 0% | 0% | 3% | 0% | 0% | 0% | 8%
COc1cc2ncnc(Nc3cccc(Br)c3)c2cc1OC.Cl [GI230329] | 30% | 96.5% | 0% | 18% | 0% | 23% | 0% | 0% | 0% | 32% | 0% | 20% | 16% | 18% | 0% | 14% | 0% | 0% | 0% | 6%
FC(F)(F)c1ccccc1-c1cc(-c2c[nH]nc2-c2ccccn2)ccn1 [GW679396] | 0% | 0% | 29% | 12% | 8% | 21% | 0% | 0% | 9% | 29% | 0% | 5% | 21% | 17% | 0% | 0% | 0% | 0% | 0% | 0%
Cc1c(Cn2c(C)c(C)n3c(=O)cc(N4CCOCC4)nc23)cccc1C(F)(F)F [GSK2328680] | 0% | 2% | 0% | 5% | 2% | 7% | 0% | 0% | 0% | 15% | 0% | 0% | 10% | 16% | 0% | 14% | 0% | 0% | 2% | 7%
COC(=O)c1cccc(NC(=O)NC2CCN(c3ccnc(Nc4ccc(OC)cc4)n3)C2)c1 (stereo not drawn) [GSK1379746] | 2% | 75% | 4% | 3% | 0% | 0% | 100% | 100% | 0% | 0% | 0% | 0% | 0% | 2% | 0% | 32% | 0% | 76% | 5% | 9%
Cc1ccc(NC(=O)c2ccc(Cl)cc2)cc1-c1ccc(C(=O)Nc2ccncc2)cc1 [GSK1398467] | 0% | 47% | 4% | 0% | 9% | 4% | 100% | 86% | 10% | 12% | 0% | 0% | 5% | 16% | 0% | 24% | 0% | 2% | 0% | 6%
CS(=O)(=O)CCNCc1nc(-c2ccc3ncnc(Nc4ccc5c(cnn5Cc5ccccc5)c4)c3c2)cs1.Cl.Cl [GW569716] | 20% | 49% | 0% | 9% | 0% | 11% | 0% | 0% | 6% | 16% | 0% | 4% | 1% | 0% | 0% | 0% | 0% | 0% | 0% | 1%
Cc1ccccc1Cn1ccn2c(=O)cc(N3CCOCC3)nc12 [GSK2269905] | 0% | 0% | 0% | 0% | 3% | 2% | 0% | 0% | 20% | 47% | 0% | 9% | 31% | 15% | 0% | 0% | 0% | 0% | 0% | 12%
O=C(Nc1n[nH]c2nc(-c3cccs3)c(Br)cc12)C1CC1 [SB-735297] | 0% | 0% | 0% | 0% | 0% | 0% | 100% | 100% | 10% | 11% | 0% | 0% | 0% | 13% | 1% | 12% | 24% | 0% | 77% | 26%
Cn1cncc1C(=O)NC1CCN(c2ccnc(Nc3ccc(F)cc3)n2)C1 (stereo not drawn) [GSK1379717] | 0% | 32% | 0% | 22% | 12% | 16% | 0% | 0% | 24% | 32% | 0% | 30% | 32% | 14% | 0% | 6% | 0% | 3% | 0% | 0%
O=C(Nc1n[nH]c2cc(-c3ccsc3)ccc12)C1CC1 [SB-732932] | 10% | 20% | 2% | 0% | 23% | 30% | 20% | 11% | 12% | 15% | 0% | 9% | 0% | 23% | 13% | 3% | 47% | 5% | 57% | 38%
Cc1ccc(NC(=O)Nc2ccc(Cl)c(C(F)(F)F)c2)cc1-c1ccc(C(=O)Nc2ccncc2)cc1 [GSK1398470] | 0% | 9% | 2% | 15% | 12% | 17% | 0% | 4% | 13% | 25% | 0% | 0% | 0% | 0% | 0% | 20% | 0% | 11% | 0% | 0%
COc1cccc(C2=C(Nc3cc(Cl)c(O)c(Cl)c3)C(=O)NC2=O)c1 [SB-390767] | 0% | 2% | 0% | 16% | 0% | 4% | 0% | 0% | 0% | 0% | 0% | 11% | 0% | 32% | 0% | 0% | 0% | 0% | 0% | 18%
COc1cccc(NC(=O)Nc2ccc(C)c(-c3ccc(C(=O)Nc4ccncc4)cc3)c2)c1 [GSK1398474] | 0% | 0% | 0% | 25% | 0% | 21% | 0% | 2% | 11% | 22% | 10% | 0% | 19% | 0% | 0% | 15% | 0% | 0% | 24% | 0%
CC(C)c1ccc(O)cc1Nc1ccnc2ccc(C(F)(F)F)cc12 [GW482059] | 0% | 13% | 27% | 0% | 0% | 0% | 0% | 0% | 0% | 1% | 14% | 0% | 0% | 0% | 0% | 5% | 0% | 0% | 0% | 0%
